Shown are actives, neighbours in structure and some others; about 19% of the full set was active somewhere.
IL1B secr inh: blocks inflammasome-driven IL-1 beta release; THP-1 LPS/ATP IL-1B secretion, AlphaLISA, 16 h; hits give low values; activity change, % at 57.5 µM; 4.7% of 360,000 active; in the data active = activity change below about -50%; inconclusive = mostly about -30% to -49%
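Secreted IL-1B measured by AlphaLISA bead assay after 16 h compound exposure of THP-1 cells; compounds (final up to 57.5 uM) added 1 h before LPS (250 ng/mL) and ATP (1.25 mM) stimulation; lower signal means less secretion.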
HT1080 IDH1KD tx: toxicity to HT-1080 IDH1 knockdown cells (counter line); HT-1080 IDH1 knockdown viability, ATP luminescence, 48 h; Potency, µM (doses to about 46.1 µM), inactives show at the top dose activity, negative = toxicity, usual class: cytotoxic; 2% of 360,000 active; AID 686971;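 note: potency is the fitted concentration of half-maximal effect; 0% = DMSO wells and -100% = cell-free medium wells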
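% activity derives from luminescence (CellTiter-Glo), normalised to DMSO and no-cell wells. HT-1080-IDH1KD cells, 750/well, had 48 h compound exposure at 37 °C.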
TDP1 cell CPT: DT40-hTDP1 cell growth loss with CPT | chicken DT40 Tdp1-/-;hTDP1 cells + 20 nM CPT, ATP luminescence, 48 h | Potency, µM (series often up to 46.2 µM), without a hit: top-dose activity change, negative = growth inhibition, usual class: inhibitors | 12% of 420,000 active; note: potency is the fitted concentration of half-maximal effect; nearly all actives have a fitted effect of over 55% in size
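Chicken DT40 Tdp1-/- cells complemented with human TDP1, 400 cells/well, exposed to compounds plus 20 nM camptothecin for at least 48 h at 37 C; viability read as ATP content by CellTiter-Glo luminescence.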
HT1080NT lethal: kills 2HG-producing HT-1080-NT fibrosarcoma cells; HT-1080-NT fibrosarcoma viability, CellTiter-Glo ATP luminescence, 48 h; Potency, µM (doses to about 46.1 µM), for the others: top-dose activity, negative = less viability, actives largely listed as cytotoxic; 1.6% of 360,000 active; AID 686970;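 note: NT is the 2HG producing partner of a matched IDH1 knockdown line; potency is the fitted concentration of half-maximal effect; 0% = DMSO-treated cells and -100% = media-only wells without cells; nearly all actives have a fitted effect of over 55% in size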
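Viability by CellTiter-Glo luminescence after 48 h compound exposure at 37C of HT-1080-NT cells (750/well, RPMI, 5% FBS). % activity scaled between DMSO wells and medium-only wells, then curve-fitted and categorized by curve class.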
DT40 TDP1 no CPT: qHTS for Inhibitors of human tyrosyl-DNA phosphodiesterase 1 (TDP1): qHTS in cells in absence of CPT. AID 686978, 2013. Potency, µM (titrated, usually from 46.2 µM), inactives show at the top dose activity change, negative = growth inhibition, usual class: inhibitors. DT40 Tdp1-/- hTDP1 cells, no CPT, ATP luminescence, 48 h. 15% of 420,000 active; note: potency is the fitted concentration of half-maximal effect; nearly all actives have a fitted effect of over 55% in size
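Chicken DT40 Tdp1-/- cells complemented with human TDP1, screened without camptothecin (DMSO vehicle only), 400 cells/well. Compounds pin-transferred, cells incubated at 37 °C for at least 48 hr. Growth read as ATP-dependent luminescence (CellTiter-Glo, 30 min at RT).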
* marks the source's active call; other numbers are inactive results; ? = inconclusive; / = no result given; [ ] = another dose, or the depositor's remark. Unless noted, calls come from the whole dose curve; as a rule, active = well fitted curve in the direction sought with a large enough effect; inconclusive = small, poorly fitted or top-dose-only effect, or another doubt; inactive = no such curve, though single readings can be large; an effect the other way counts as inactive or inconclusive. Unless noted, % is set by controls: 0 for no effect and ±100 for the full control effect.

SMILES | IL1B secr inh | HT1080 IDH1KD tx | TDP1 cell CPT | HT1080NT lethal | DT40 TDP1 no CPT
COC(=O)c1ccccc1S(=O)(=O)N(Cc1ccco1)Cc1cc2cc(OC)ccc2[nH]c1=O | 14 | -22% | ? | -1% | 18µM*
COc1ccc(N2CCN(C(=O)c3ccc(C)c(NC(=O)c4nsc5ccccc45)c3)CC2)cc1 | / | / | 26µM* | / | ?
O=C(c1ccco1)N1CCN=C1SCc1ccc(F)cc1 | -2 | 9% | 0% | 8% | -28%
CC[C@]12c3[nH]c4cc(-c5ccco5)ccc4c3CCN1C(=O)[C@@H](CC(=O)NCc1ccc(OC)c(OC)c1)C[C@@H]2C(=O)N1CCN(C(=O)C2CC2)CC1 | ? | 1% | ? | 9% | ?
O=C(Nc1cc(C(F)(F)F)ccc1Cl)c1cnn(-c2ccccc2)c1-n1cccc1 | / | / | 23µM* | / | 23µM*
Cc1ccc(S(=O)(=O)N2CCC(=O)N(CCOCc3cccc(C(F)(F)F)c3)CC2)cc1 | ? | 1% | 15µM* | -6% | ?
COc1ccc(/C=C/C(=O)Nc2ccc(C(N)=O)cc2)cc1OC | 15 | ? | 26% | ? | -10%
CCNC(=O)/C(C#N)=C/c1c(N(Cc2ccccc2)Cc2ccccc2)nc2ccccn2c1=O | -55* | ? | ? | 23µM* | ?
COc1ccc(-c2csc3ncnc(Nc4cc(OC)cc(OC)c4)c23)cc1 | / | / | ? | / | 16µM*
O=C1NC(CCc2ccccc2)C(=O)N1CCOc1cccc(Br)c1 (centres undefined) | -8 | 0% | -19% | 8% | -16%
CC(C)C1NCCc2c1sc1ccccc21 (centres undefined) | -50* | -27% | -3% | -22% | ?
CC(C)Cc1nnc(NC(=O)CSc2nc(-c3ccccc3)cc(=O)[nH]2)s1 | 52 | -11% | -21% | -7% | ?
O=c1c2ccccc2nnn1CSc1ncnc2ccccc12 | -81* | 2% | ? | 4% | ?
CCC(=O)Nc1ccc(S(=O)(=O)c2ccc(NC(=O)CC)cc2)cc1 | 4 | 7% | ? | 5% | ?
O=[N+]([O-])c1ccc(Cl)c(/C=N/N2CCN(Cc3ccccc3)CC2)c1 | 24 | 4% | -6% | 10% | 9%
Cc1cccc(NC(=O)c2nc[nH]c2C(=O)N[C@@H](C)C(=O)OC(C)(C)C)c1 | -67* | -21% | 18µM* | -11% | ?
Cc1nonc1C(=O)N/N=C/c1ccc(O)cc1O | 142 | 2.1µM* | 3.3µM* | ? | 3.7µM*
Cc1ccc2c(NCc3ccco3)nc(NC(C)C)nc2c1 | -111* | 18µM* | ? | 26µM* | ?
COc1ccc(-n2c(SCC(=O)NCC3CCCO3)nc3c([nH]c4ccccc43)c2=O)cc1 (centres undefined) | 18 | 0% | 6% | 3% | -7%
CCOC(=O)CNC(=O)CSc1cn(CC(=O)N2CCCCCC2)c2ccccc12 | / | / | 1% | / | -8%
CC(C)(C)NC(=O)c1ccccc1-c1nc(-c2ccccc2Cl)no1 | 8 | 10% | ? | 9% | ?
COc1cc2nc(N3CCCCC3)nc(NC(C)C)c2cc1OC | / | ? | 5µM* | ? | ?
FC(F)(F)c1cccc(Nc2nc3nonc3nc2Nc2ccc(Cl)cc2)c1 | / | / | 0.23µM* | / | 0.58µM*
CCOC1=C2[C@@H](CN(S(=O)(=O)c3ccc(C)cc3)[C@H]2c2ccccc2)[C@H]2C(=O)N(c3ccccc3)C(=O)[C@H]2C1 | -1 | 8% | 3% | ? | -6%
COc1ccc(S(=O)(=O)N(C)CC(=O)Nc2cccc(C(C)=O)c2)cc1 | -6 | -1% | ? | 2% | -27%
SMILES | IL1B secr inh | HT1080 IDH1KD tx | TDP1 cell CPT | HT1080NT lethal | DT40 TDP1 no CPT
Cc1sc2ncnc(NCCCn3ccnc3)c2c1C | 7 | -2% | -4% | 3% | -17%
O=C(OCC(=O)N1CCCCCC1)c1cc(S(=O)(=O)N2CCOCC2)ccc1F | -10 | 0% | -1% | 0% | -3%
COc1ccc(C(=O)N2c3nc(-c4ccco4)nn3C3(CCCCC3)[C@@H]3CCCC[C@@H]32)cc1OC | / | / | 16µM* | / | ?
Oc1c(Cl)cc(Cl)cc1/C=N/Nc1ncc(Br)cn1 | 10 | ? | 1.2µM* | ? | 1.3µM*
CCc1ccc2c(c1)NC(=O)C2(C)Cc1ccccc1Cl (centres undefined) | 39 | ? | ? | ? | ?
O=C1c2ccccc2C(=O)N1Cc1cc(-c2ccc(Cl)cc2)no1 | 24 | 21% | 12% | -4% | -3%
COc1ccc(-c2ccc3oc(-c4ccc(OC)cc4)c(C#CCO)c3c2)cc1 | ? | 16µM* | 23µM* | 21µM* | ?
CCC1=C(c2ccc(C)cc2)S(=O)(=O)N=C1N1CCC(C(=O)NCc2ccc(N(C)C)cc2)CC1 | / | / | 18µM* | / | 23µM*
COC(=O)CSc1[nH]c2ccc(F)cc2c1[N+](=O)[O-] | 0 | -2% | 21µM* | 0% | ?
c1ccc(Cn2c(-c3ccco3)nc3nc4ccccc4nc32)cc1 | -9 | ? | 13µM* | ? | ?
OC[C@H]1OC([S-])[C@H](O)[C@@H](O)[C@@H]1O.[Au+] (some centres undefined) | / | / | 24µM* | / | -86%
O=C(CSc1ncc(CO)n1Cc1ccccc1)Nc1nc2ccccc2s1 | / | / | 21µM* | / | 16µM*
COc1ccc2ccccc2c1C=NN1CCCCC1 | 3 | -9% | -6% | -8% | ?
COC(=O)CC/C(O)=C1\C(=O)CC(C)(C)CC1=NCc1nc2ccccc2[nH]1 | 16 | 1% | -26% | 6% | ?
COc1cc(C(=O)NCC(c2ccccc2)N(C)C)ccc1OCC(=O)N1CCOCC1 (centres undefined) | 2 | 6% | -6% | 12% | -11%
Cc1noc(C)c1CSc1nc2sc(C)c(C)c2c(=O)n1-c1ccccc1 | 1 | -15% | ? | -8% | ?
CCOc1cc(/C=N/NC(=O)c2ccccc2OCc2ccc(F)cc2)ccc1O | -8 | -5% | ? | -3% | 13µM*
Fc1cccc(/C=N/Nc2ncnc3nc[nH]c23)c1 | -97* | -19% | -3% | -2% | -18%
CCOc1ccccc1N1CCN(C(=O)CN2C(=O)NC3(CCCC3)C2=O)CC1 | -1 | 8% | -4% | 16% | -5%
Cc1ccc(-n2ncc3c2CCCC3NC(=O)CCCN2CCCCC2=O)cc1C (centres undefined) | 9 | -1% | -20% | -6% | ?
N#Cc1c(Cl)nsc1NC(=O)c1ccccc1 | ? | 13µM* | 13µM* | 8.2µM* | 8.2µM*
CC(C)(O)C(=O)NNC(=S)Nc1cccc(C(F)(F)F)c1 | -10 | -1% | -22% | 6% | 9%
O=C(Nc1ccc2c(c1)OCO2)N1CCN(c2cccc(C(F)(F)F)c2)CC1 | -25 | -1% | 9.2µM* | -4% | 21µM*

Source: PubChem
